First the molecules themselves.
T1: UNK ZnF1-6 (called full-length) (human, UniProt Q9C0B0 30-357)
T1 sequence: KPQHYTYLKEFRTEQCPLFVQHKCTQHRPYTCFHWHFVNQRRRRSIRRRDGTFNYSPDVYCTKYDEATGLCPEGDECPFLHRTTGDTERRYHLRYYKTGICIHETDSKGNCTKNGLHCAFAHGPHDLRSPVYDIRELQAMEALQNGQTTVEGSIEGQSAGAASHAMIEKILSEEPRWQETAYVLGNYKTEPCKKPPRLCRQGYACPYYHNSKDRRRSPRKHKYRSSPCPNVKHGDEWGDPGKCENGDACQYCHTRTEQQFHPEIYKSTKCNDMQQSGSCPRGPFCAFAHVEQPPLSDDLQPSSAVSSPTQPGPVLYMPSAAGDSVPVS

B1: chr10:113908677:113908778:+|3pUTR|ENSG00000196865|unk|FALSE|bound_elsewhere (ssRNA)
RNA: GGGAGUUCUACAGUCCGACGAUCAGCUAUGCUCCUUACUUACUUCUUUUAUUAUAAACAAAUUCCUUUGCUUUGGCUGAUACUAGCUGAGUCAUUGAUCAUCAUUGGUACCAUGAUAUUGUAAUCUAUGCUGCUAUUUGGCACCAACAGAGGAUUGAGCAUCA
B2: chr5:113014749:113014850:+|3pUTR|ENSG00000172795|msi1|total|mutant (ssRNA)
RNA: GGGAGUUCUACAGUCCGACGAUCUAAAAAUCCUUUUUUACAGUGGUAUCCACAAAAUACUUCUCUGCUUAUAAAUGUUAUUGCCGAAAUCUUUAUUCUGUGCCGGCCGCCUAUUUAAUUGGGUUCCACUGAACCUCAUGGGACCAACAGAGGAUUGAGCAUCA
B3: chrX:51682015:51682831:-|CDS|ENSG00000283093|control|control|control (ssRNA)
RNA: GGGAGUUCUACAGUCCGACGAUCCAGUGCCCCCGGGUCCAAGUCGGGGUCGGGAGCCACGCGGCGGCCAAGAGGUGGCUGGGUAGGUGGCGACGGAAGCGCCGCUGGCGGCGGGUCCGGAAGGCGGGCCCCAGAGACCUGCUGCAACAGAGGAUUGAGCAUCA
B4: chr6:89631235:89631336:+|3pUTR|ENSG00000135299|msi1|FALSE|unique (ssRNA)
RNA: GGGAGUUCUACAGUCCGACGAUCUGAAGUUUGAAAGCUCAGAUUAAGCAAGCCAUGCCAAGAAACUGGACGAUGUGUAAGCCUAGACUCUAAAAUUCAAGAUGUGUGAAAUAAUAUAAGUCAAAAGCAAGAAAAACGUAAUCCCAACAGAGGAUUGAGCAUCA
B5: chr3:120327094:120327202:-|3pUTR|ENSG00000163428|unk|FALSE|unique (ssRNA)
RNA: GGGAGUUCUACAGUCCGACGAUCGAAGAGAAGUCACCAAACACCUAGGGACAGUCCUAGGCCUAGAAAGCCCUUUAAAGUAAUAGUGAAUUGUUUUAAAAUUAAGUUAUUGAGUGGCCUACUGACUACCAUCCAAAAACCUUUCAACAGAGGAUUGAGCAUCA
B6: chr7:127374855:127374969:-|CDS|ENSG00000048405|unk|FALSE|unique (ssRNA)
RNA: GGGAGUUCUACAGUCCGACGAUCCCUAGAAGCCAUAUAUCCAAGUGUGGACAAACGAGAAUAUAUUAUUAAGCUAGAACCCAUAGAAACUAAUCAAAAUGCAGUAUUUCAAUAUAUUUCGAGGACUGAUAAUCCUAUUGAAGUCAACAGAGGAUUGAGCAUCA
B7: chr6:39540002:39540221:-|CDS|ENSG00000164627|control|control|control (ssRNA)
RNA: GGGAGUUCUACAGUCCGACGAUCCCACUUGGCUGGCAUGGAUAGACGUGAAUUCAGACAGUCCCAGAGCCCACCCUUCCGCCUAGGAAACCCAGAAGAAGGUCAAAGAAUGCGACUAUCCUCAGCUCCCUCACAGGCCCAGGACAACAGAGGAUUGAGCAUCA
B8: chr12:100626600:100626701:+|3pUTR|ENSG00000139354|unk|FALSE|unique (ssRNA)
RNA: GGGAGUUCUACAGUCCGACGAUCAAUUUUAUCAUCAAGUAUUCCCUUAUAAAACCAAGUAACACUUCUUUAUCAGUAACUUUUAGAACUUAAAAGAAAGCAAAAAGUAAAUGGAAUUGUAGGCAAUUUAUGAAUCCUAGUAGACAACAGAGGAUUGAGCAUCA
B9: chr4:54297753:54297953:+|3pUTR|ENSG00000134853|msi1|FALSE|unique (ssRNA)
RNA: GGGAGUUCUACAGUCCGACGAUCUUUUUAUGAUGACAAUCAAAGCCGGCCUGAGAAACACUAUUUGUGACUUUUUAAACGAUUAGUGAUGUCCUUAAAAUGUGGUCUGCCAAUCUGUACAAAAUGGUCCUAUUUUUGUGAAGACAACAGAGGAUUGAGCAUCA
B10: chr10:87746157:87746259:+|3pUTR|ENSG00000198682|unk|FALSE|unique (ssRNA)
RNA: GGGAGUUCUACAGUCCGACGAUCAACUGAAGACCAAAUCUUAGCAGGUAAAAGCAAUAUUCUUAUACAUUUCAUAAUAAAAUUAGCUCUAUGUAUUUUCUACUGCACCUGAGCAGGCAGGUCCCAGAUUUCUUAAGGCUUUGUCAACAGAGGAUUGAGCAUCA
B11: ENSG00000156687:stop:overlap|stop_codon|ENSG00000156687|stop_codon|NA|stop_codon (ssRNA)
RNA: GGGAGUUCUACAGUCCGACGAUCACAUUUCAGAAUCCCAGCUUGAUGAAGCCGACUUCAACUACAGCAGGCAAAAUGGACUCUAGUCCACUUCCUCCCAUGAGACAGAGUGAUGGCCAGCUUGGGGACAUUUGCUUUAAAUGGCAACAGAGGAUUGAGCAUCA
B12: chr17:21001410:21001511:-|3pUTR|ENSG00000124422|msi1_unk|FALSE|overlapping (ssRNA)
RNA: GGGAGUUCUACAGUCCGACGAUCUAGUACAACUUUUAGACACAGAAAUCUGAAUGACAUAUAUUGUUCUGUGUCAAGAAACUUAGAUUUUUUUUUUAACUAUUUAAAAACGUGAAACCUAUUCUUAGCUCACAGGCCAUGGAGCAACAGAGGAUUGAGCAUCA
B13: chr6:96891104:96891324:-|CDS|ENSG00000123545|unk|FALSE|unique (ssRNA)
RNA: GGGAGUUCUACAGUCCGACGAUCUAAUCAUAAGCUUUUCCCAGAAACCUGGACUGCUGAGAAAAUAAUGCAGGAAUACCAGUUAGAACAGAAAGAUGUGAAUUCUCUUCUUAAAUAUUUUGUUACUUUUGAAGUCGAAAUCUUCAACAGAGGAUUGAGCAUCA
B14: chr5:141515350:141515460:-|3pUTR|ENSG00000131504|msi1_unk|FALSE|overlapping (ssRNA)
RNA: GGGAGUUCUACAGUCCGACGAUCCUCAGCUUUCCAUCCCCAGCUAGGAAGAAAGAAUGGCACUCUUGGGCUUGGCCCAGAAUUAGAGUUAUUAGAGCAAGAGAGAGCUUAGGAAGCAUGAGGGCAACUAUAGUGAGGCCUUAUCAACAGAGGAUUGAGCAUCA
B15: chr5:111496093:111496242:-|3pUTR|ENSG00000164211|unk|FALSE|unique (ssRNA)
RNA: GGGAGUUCUACAGUCCGACGAUCUUUACAUGUAUAGUUAAAUAUUAAAAUUCAUCUCUUGCAGUUCAAUAAAAGCUAUAGUAUAGAUUUUAUUUUUAAGAAGUUUAUAUAAUUCUUUUGUGAACCAAUAUGUAAAACUAGAAUCAACAGAGGAUUGAGCAUCA
B16: chr10:87814449:87814585:-|CDS|ENSG00000138138|unk|FALSE|bound_elsewhere (ssRNA)
RNA: GGGAGUUCUACAGUCCGACGAUCUUUAAUUUUCCGUUUGACAAUAUUUGGUGCAGUGACAUACUUUACUAUCAAAUGGAUGGUAGAUGCAAUUGAUCCAACCAGAAAGCAAAAAGUAGAAGCUCAGAAACAGGUAUGAUUGAACAACAGAGGAUUGAGCAUCA
B17: ENSG00000104805:stop:overlap|stop_codon|ENSG00000104805|stop_codon|NA|stop_codon (ssRNA)
RNA: GGGAGUUCUACAGUCCGACGAUCAGUUGAAGGAGGUGUGGGAGGAGCUGGAUGGACUGGACCCCAACAGCAUCCCAAAGUGCUAGGAUUACAGGCGUGAGUCACUGCGCCCGGCCUCGAAAGCCCUUUCUCUAUGGUGGAUCACAACAGAGGAUUGAGCAUCA
B18: chr2:45599705:45599806:-|CDS|ENSG00000068784|msi1|total|mutant (ssRNA)
RNA: GGGAGUUCUACAGUCCGACGAUCCUCAUAUGUUCUCUUUGUGGUUUGACCGAACCGCUCUGUGGCUAUUGCUGAUACUGCUUCCGAAGACAGAAAAAAUAAAUUGGAUACUGUACAGACUCUGAAAACAGCCAAGACAAAACACAACAGAGGAUUGAGCAUCA
B19: chr1:93365539:93365640:+|3pUTR|ENSG00000117505|unk|FALSE|unique (ssRNA)
RNA: GGGAGUUCUACAGUCCGACGAUCAGGAGGCAAAAUUGCACCCUGUUGAAAACCACCACCUUAGAUCAUCUAGGUUUUACUUUUAGGAUAAGACACUUGAGGGAAAGGCUGUGAAACUGAACCUCUGUUAGAAGCAACACACAGCAACAGAGGAUUGAGCAUCA
B20: chr2:171983412:171983537:+|3pUTR|ENSG00000128708|unk|total|mutant (ssRNA)
RNA: GGGAGUUCUACAGUCCGACGAUCUGAUGACUUUAAUUUUAAAAUCUUGUGACAUUUUGCUUAUACUAAAAGUUAUCUAUCUUCCGUUGAAUAUUUUCUUUUGGAGAGAUUGUAUAUUUUAAAAUACUGUUCCGAGUUUAUGAGCAACAGAGGAUUGAGCAUCA
B21: chr19:41330322:41331077:-|three_prime_utr|ENSG00000105329|control|control|control (ssRNA)
RNA: GGGAGUUCUACAGUCCGACGAUCGUCUGCACUAUUCCUUUGCCCGGCAUCAAGGCACAGGGGACCAGUGGGGAACACUACUGUAGUUAGAUCUAUUUAUUGAGCACCUUGGGCACUGUUGAAGUGCCUUACAUUAAUGAACUCCAACAGAGGAUUGAGCAUCA
B22: chr12:88196262:88196297:+|3pUTR|ENSG00000139324|msi1_unk|FALSE|overlapping (ssRNA)
RNA: GGGAGUUCUACAGUCCGACGAUCUGUAUACUUGUUUUUAACUUUAAAUGUAAUUUUUAAUCAGGUAAAGUUUGACACAUGUAUAGCUACAUACACACAUUUUUAAUGGUGCUCAUAUAUACUGUAUUUUUUGUUGUUUAGUUUCAACAGAGGAUUGAGCAUCA

Whole data set: some 5,800 sequences, median “enrichment r” near 0.68, cut for the highest 2% near 11. Shown is part of a subset that was picked to be rich in the highest values.

This assay has as its target T1, UNK ZnF1-6 (called full-length). Description: nsRBNS (natural sequence RNA bind-n-seq); RBNS binding buffer (assumed for nsRBNS): 25 mM Tris pH 7.5, 150 mM KCl, 3 mM MgCl2, 0.01% Triton X-100, 500 ug/ml BSA, 20 U/ml SUPERase-In, 4 C; UNK is unkempt and MSI1 is Musashi-1; names of the RNAs are library labels; protein concentration not given here; high values mean tight binding.
Molecule B1 had a binding signal of 3.85 enrichment R.

B2 returned a binding signal of 0.567 enrichment R.

For B3, the binding signal was determined as 6.11 enrichment R.

With B4, the binding signal worked out at 0.227 enrichment R.

As to B5, the binding signal is 3.46 enrichment R.

B6 came in with a binding signal of 18.1 enrichment R.

In the case of B7, the binding signal is 0.794 enrichment R.

Consider B8, for which the binding signal was found to be 4.55 enrichment R.

Turning to B9, the binding signal came out at 0.454 enrichment R.

Molecule B10 yielded a binding signal of 18.7 enrichment R.

B11 displayed a binding signal of 0.56 enrichment R.

The molecule B12 returned a binding signal of 24.9 enrichment R.

Turning to B13, the binding signal turned out to be 0.645 enrichment R.

The molecule B14 returned a binding signal of 13.3 enrichment R.

As to B15, the binding signal worked out at 2.13 enrichment R.

Turning to B16, the binding signal was determined as 0.395 enrichment R.

B17: the binding signal worked out at 0.682 enrichment R.

The molecule B18 showed a binding signal of 0.362 enrichment R.

B19 yielded a binding signal of 5.47 enrichment R.

Molecule B20 registered a binding signal of 0.599 enrichment R.

For the molecule B21, the binding signal was determined as 2.74 enrichment R.

The molecule B22 had a binding signal of 3.56 enrichment R.

The record behind these values is paper PMC12136788.
